Here are results for twelve molecules from PubChem BioAssay (NCATS).

SMILES strings stand for the structures. Inconclusive results are not listed. Values without a mark were called inactive. The source made the active and inactive calls. Calls come from the whole dose curve; as a rule, active = well fitted inhibition curve with a large enough effect; inconclusive = small, poorly fitted or top-dose-only effect; inactive = flat fitted curve, though single readings scatter.
% is set by controls: 0 for no effect and ±100 for the full control effect.

The nature of this assay: Primary qHTS for inhibitors of nuclear receptor binding SET domain protein 2 (NSD2) in an isogenic RCH-ACV NSD2 p.E1099K mutant (9B) (AID 1645876). Note: nearly all actives have a fitted effect of over 70% in size. To be noted: RCH-ACV (leukaemia line) NSD2 E1099K (9B) viability, CellTiter-Glo, 72 h; series mostly up to 44.9 µM; activity change, negative = viability loss: at the top concentration. (In qHTS, concentration-response curves come from the screen itself.)
As to `CC(C)c1ccc(CO)cc1O[C@@H]1O[C@H](CO)[C@@H](O)[C@H](O)[C@H]1O`, the molecule was called inactive.

For `COC(=O)[C@@H](O)[C@H]1[C@@]2(C)CC3(O)[C@@H](C(=O)[C@H]2O)[C@]24O[C@]25CC(=O)O[C@@H](c2ccoc2)[C@]5(C)CCC4[C@]13C` (some centres not stated), the “activity change, negative = viability loss” value was -4.75% [at 17.3 µM].

Regarding `CCOC(=O)C(CCc1ccccc1)NC(C)C(=O)N1C(=O)N(C)CC1C(=O)O` (configuration not stated), the result was inactive.

For `CC1(C)CC[C@]2(C(=O)O[C@@H]3O[C@H](CO)[C@@H](O)[C@H](O)[C@H]3O)CC[C@]3(C)C(=CCC4[C@@]5(C)CC[C@H](O[C@@H]6O[C@H](C(=O)O)[C@@H](O)[C@H](O)[C@H]6O)C(C)(C)C5CC[C@]43C)C2C1` (some centres not stated), the activity change, negative = viability loss was -3.82% [at 9.23 µM].

Regarding `O=C(O)/C=C/c1ccc(O)c(O[C@@H]2O[C@H](CO)[C@@H](O)[C@H](O)[C@H]2O)c1`, the outcome was inactive.

`CC(C)(O)c1ccc2c(c1)C(O)C[C@H]1[C@](C)(C(=O)O)CCC[C@]21C` (some centres not stated): the “activity change, negative = viability loss” value is 3.23%.

`CC1=CC(=O)CC(C)(C)[C@@]1(O)CC[C@@H](C)O[C@@H]1O[C@H](CO)[C@@H](O)[C@H](O)[C@H]1O`: the “activity change, negative = viability loss” value is 1.82%.

With `COC(=O)C(C)C1CCC2(C)C(=O)C=CC(C)(O)C2C1O` (configuration not stated), the “activity change, negative = viability loss” value was -1.13%.

`CC(C)(O)/C=C/CC(C)(O)C1C(O)CC2(C)C3CCC4C(C)(C)C(=O)CCC4(C)C3CCC12C` (configuration not stated): the “activity change, negative = viability loss” value was -1.66% [at 17.3 µM].

Consider `CC1C(=O)CC2C3CCC(C(=O)O)C12CC3(C)CO` (configuration not stated), for which the “activity change, negative = viability loss” value is -12.6%.

As to `CC(C)=CCC/C(C)=C/Cc1ccc(O)c(C2OC(=O)c3cc(C(=O)O)cc(O)c32)c1O` (configuration not stated), the “activity change, negative = viability loss” value is -17.7% [at 17.3 µM].

As to `C[C@@H]1O[C@@H](O[C@@H]2CO[C@@H](O[C@H]3CC[C@@]4(C)C(CC[C@]5(C)C4CC=C4[C@@H]6CC(C)(C)CC[C@]6(C(=O)O[C@@H]6O[C@H](CO)[C@@H](O)[C@H](O)[C@H]6O)CC[C@]45C)[C@]3(C)CO)[C@H](O)[C@H]2O[C@@H]2O[C@H](CO)[C@@H](O)[C@H](O)[C@H]2O)[C@H](O)[C@H](O)[C@H]1O` (some centres not stated), the activity change, negative = viability loss was -16% [at 9.23 µM].
